Compounds with a hit are over-represented: about 21% of the library has one in this group of screens.
DT40 TDP1 no CPT = qHTS for Inhibitors of human tyrosyl-DNA phosphodiesterase 1 (TDP1): qHTS in cells in absence of CPT; DT40 Tdp1-/- hTDP1 cells, no CPT, ATP luminescence, 48 h; Potency, µM (doses to about 46.2 µM), for the others: at the highest dose activity change, negative = growth inhibition, most hits filed as inhibitors; 420,000 compounds, 15% hits; AID 686978, 2013; also: potency is read from the fitted curve at half-maximal effect; % is scaled to controls: 0 for no effect and ±100 for the full control effect; nearly all actives have a fitted effect of over 55% in size
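No-CPT arm: Tdp1-/-;hTDP1 DT40 cells (400/well) plus compounds, incubated ≥48 hr at 37 °C. Readout CellTiter-Glo luminescence.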
DRD3 agonist = qHTS of D3 Dopamine Receptor Agonist: qHTS | D(3) dopamine receptor (Homo sapiens), P35462 | D3R DiscoveRx beta-arrestin cells, luminescence, 90 min | max activation, % | 410,000 compounds, 0.58% hits | AID 652048, 2013; in the data active = max activation above about 30%; also: 0% is about no effect
Target sequence (P35462 whole entry, looked up): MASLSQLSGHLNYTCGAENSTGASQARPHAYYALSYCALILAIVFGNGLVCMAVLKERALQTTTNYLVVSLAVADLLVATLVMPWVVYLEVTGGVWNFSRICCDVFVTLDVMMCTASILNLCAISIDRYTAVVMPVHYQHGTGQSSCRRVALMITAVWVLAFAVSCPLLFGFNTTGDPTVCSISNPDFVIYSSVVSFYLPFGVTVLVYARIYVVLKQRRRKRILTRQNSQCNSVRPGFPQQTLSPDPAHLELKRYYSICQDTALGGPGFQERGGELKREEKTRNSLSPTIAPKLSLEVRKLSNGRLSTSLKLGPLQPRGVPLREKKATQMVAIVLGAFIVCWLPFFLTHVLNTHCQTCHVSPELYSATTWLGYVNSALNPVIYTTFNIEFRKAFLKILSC
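Cells at 1500/well, incubated overnight, then treated with pinned compounds (dopamine as control) for 90 min at 37 degrees C. DiscoveRx reagent added for 30 - 60 minutes at room temperature; luminescence read.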
IL-1B inflam inh = qHTS for Inhibitors of Inflammasome Signaling: IL-1-beta AlphaLISA Primary Screen; activity change, % at 57.5 µM; THP-1 LPS/ATP IL-1B secretion, AlphaLISA, 16 h; hits give low values; AID 743279, 2014; 360,000 compounds, 4.7% hits; in the data active = activity change below about -50%; inconclusive = mostly about -30% to -49%; also: % is scaled to controls: 0 for no effect and ±100 for the full control effect
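Secreted IL-1B measured by AlphaLISA bead assay after 16 h compound exposure of THP-1 cells; compounds (final up to 57.5 uM) added 1 h before LPS (250 ng/mL) and ATP (1.25 mM) stimulation; lower signal means less secretion.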
TDP1 cell CPT = qHTS for Inhibitors of human tyrosyl-DNA phosphodiesterase 1 (TDP1): qHTS in cells in presence of CPT; chicken DT40 Tdp1-/-;hTDP1 cells + 20 nM CPT, ATP luminescence, 48 h; Potency, µM (titrated, usually from 46.2 µM), for inactives: at the top dose activity change, negative = growth inhibition, usual class: inhibitors; 420,000 compounds, 12% hits; AID 686979, 2013; also: potency is read from the fitted curve at half-maximal effect; % is scaled to controls: 0 for no effect and ±100 for the full control effect; nearly all actives have a fitted effect of over 55% in size
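Cell growth measured by CellTiter-Glo luminescence after a minimum 48 h, 37 C compound exposure with 20 nM CPT in Tdp1-knockout DT40 cells stably expressing hTDP1, seeded 400/well; qHTS titration format.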
D3 antag = qHTS of D3 Dopamine Receptor Antagonist: qHTS. AID 652054, 2013. max response, negative = inhibition, %. D3R cells, DiscoveRx beta-arrestin luminescence, antagonist mode; hits give low values. D(3) dopamine receptor (Homo sapiens), P35462. 360,000 compounds, 2.5% hits; in the data active = max response below about -50%; inconclusive = no clear call, values can overlap the other calls; also: % is scaled to controls: 0 for no effect and ±100 for the full control effect
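Cells plated overnight at 1500 cells/well, then exposed to library compounds with dopamine controls for 90 minutes at 37 degrees C. DiscoveRx reagent added for 30–60 minutes at room temperature; luminescence read, quantitative HTS format.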
ClpP mod = qHTS Assay for Activators of ClpP; ATP-dependent Clp protease proteolytic subunit (Bacillus subtilis (strain 168)), P80244; purified B. subtilis ClpP, FRET peptide cleavage, 20 min; Potency, µM (series often up to 57.5 µM), inactives show top-dose activity change, negative = active; 340,000 compounds, 1.9% hits; active = well fitted falling curve with a large enough effect; inconclusive = small, poorly fitted or top-dose-only effect; inactive = no such curve, though single readings can be large or run the other way; also: potency is read from the fitted curve at half-maximal effect; the source files actives as falling curves though it sought activators and does not explain the sign; nearly all actives have a fitted effect of over 65% in size
Target sequence (P80244 whole entry, looked up): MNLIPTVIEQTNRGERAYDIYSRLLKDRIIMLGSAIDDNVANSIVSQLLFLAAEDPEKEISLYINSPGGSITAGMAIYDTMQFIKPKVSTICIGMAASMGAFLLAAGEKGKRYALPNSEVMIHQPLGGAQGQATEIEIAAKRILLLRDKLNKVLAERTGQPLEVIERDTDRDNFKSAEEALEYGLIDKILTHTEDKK
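Buffer: 100 mM Tris/HCl pH8, 100 mM KCl, 0.05% low protease BSA, 2.5% glycerol, 0.01% Tween-20. ClpP 10 microg/mL final; 20 min RT; delta FRET normalized to ADEP and DMSO controls.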
Starred values were filed as active, the others as inactive; u = inconclusive; x = not tested or not shown; [ ] = remark or other dose. Unless noted, calls follow the shape of the dose curve; as a rule, active = well fitted inhibition curve with a large enough effect; inconclusive = small, poorly fitted or top-dose-only effect; inactive = flat fitted curve, though single readings scatter.

SMILES	DT40 TDP1 no CPT	DRD3 agonist	IL-1B inflam inh	TDP1 cell CPT	D3 antag	ClpP mod
CC(=O)C1=CCC(c2ccc(C)cc2)N(S(=O)(=O)c2ccc(C)cc2)C1 (stereo not drawn)	u	0	25	u	3	-1%
CC(C)(CN1CCc2ccccc2C1)NS(=O)(=O)c1ccc(Cl)cc1	u	-18	48	u	u	x
COc1ccc(/C=C\C(=O)CC(O)(c2ccccc2)C(F)(F)F)cc1 (stereo not drawn)	15µM*	-12	-74*	16µM*	-70*	-2%
CCn1c(C2CC(=O)N(Cc3ccccc3)C2)nc2ccccc21 (stereo not drawn)	-8%	0	-11	-15%	8	1%
C=CCN(C(=O)CSC1=NC(=O)CN1C(C)=O)c1nc(C)c(-c2ccccc2)s1	18µM*	2	-89*	u	u	x
O=C(Nc1cccc(F)c1)N1CC[C@@]2(CCCN(C(=O)c3cc(C(F)(F)F)cc(C(F)(F)F)c3)C2)C1	-16%	x	x	8%	x	x
Cc1ccc(S(=O)(=O)Nc2ccccc2-c2nc3ccccc3[nH]c2=O)cc1	u	-9	23	-21%	-12	-23%
COc1ccc(-c2ccc3c(c2)S(=O)(=O)c2cccc(C(=O)NCc4cc(C)oc4C(F)(F)F)c2C3=O)cc1OC	u	9	3	u	48	0%
CN1CCC(=C2c3ccccc3C(O)c3ccccc32)CC1 (stereo not drawn)	2%	2	-8	0%	-80*	-1%
CC(=O)N1c2c(cc(Br)cc2S(=O)(=O)Nc2ccc(OC(F)(F)F)cc2)CC1C (stereo not drawn)	15µM*	-13	x	18µM*	x	-2%
COc1ccccc1CNC(=O)COC(=O)COc1ccccc1F	5%	-3	-6	-21%	-11	1%
COc1cc(/C=C(\C#N)c2nc3ccccc3[nH]2)ccc1Oc1ccc([N+](=O)[O-])cn1	21µM*	0	u	12µM*	30	-3%
COc1cccc(C(=O)NC2CCCc3c2cnn3-c2ccc(C)c(C)c2)c1OC (stereo not drawn)	u	1	-4	u	0	-2%
O=C(Nc1ccccc1[N+](=O)[O-])OCC=Cc1ccccc1	u	3	-54*	1%	-9	2%
Cc1ccc(NNC(=O)c2ccno2)c(C)c1	18µM*	35*	45	3%	2	x
Cc1cc(NC(=O)COc2ccc3oc4ccccc4c3c2)no1	21µM*	1	23	u	-4	-9%
O=C(C[n+]1c2ccccc2cc2ccccc21)c1ccc(F)cc1	10µM*	x	x	u	x	4%
Cc1cccc(C(=O)NC2CC3CCC(C2)N3C)c1 (stereo not drawn)	-2%	-1	3	-12%	5	-2%
Cc1ccnc(NS(=O)(=O)c2ccc(NC(=O)c3ccc([N+](=O)[O-])s3)cc2)n1	u	-2	-21	u	-19	2%
O=C(NC1CCCCC1)C(c1ccncc1)N(C(=O)c1ccco1)c1ccc(F)cc1 (stereo not drawn)	-14%	-20	-10	-1%	3	x
COc1ccccc1OCC(=O)Nc1nc(C)c(C)s1	u	5	8	3%	5	x
CC(=O)c1c(C)[nH]c(C(=O)OCc2ccccc2)c1C	21µM*	8	-3	u	6	x
CC(C)(CNC(=O)C1CCN(S(=O)(=O)c2cc([N+](=O)[O-])ccc2Cl)CC1)N1CCOCC1	-51%	6	11	-13%	47	0%
COc1ccccc1CCC(=O)N1CCOc2c(cc(-c3cnc4ccccc4c3)cc2OC)C1	-22%	x	x	15%[9.04 µM]	x	x
C[C@@]12CCC3c4ccc(OS(=O)(=O)O)cc4CCC3C1CCC2O (stereo partly drawn)	-3%	x	x	1%	x	x
SMILES	DT40 TDP1 no CPT	DRD3 agonist	IL-1B inflam inh	TDP1 cell CPT	D3 antag	ClpP mod
COc1ccccc1NC(=O)c1nc(S(=O)(=O)Cc2ccccc2)ncc1Cl	1.6µM*	-32	-102*	1.3µM*	-89*	x
O=C(COC(=O)c1ccc(F)c(S(=O)(=O)N2CCOCC2)c1)NCCc1ccccc1	-4%	4	-17	-12%	1	-3%
Cc1ccc(OCCn2cc(C(=O)C3CCCCC3)c3ccccc32)cc1	18µM*	-2	x	21µM*	x	-5%
CCN1CCc2c(sc(NC(=O)Cc3ccccc3)c2C(=O)OC)C1	u	-18	u	12µM*	-103*	-12%
NCCOc1ccccc1Cc1ccccc1	u	-12	-62*	u	-64*	-1%
Cc1ccc2nc(C(C)(C)C)c(Cc3ccsc3)n2c1	18µM*	-9	19	u	-107*	5%
CN=C1C=CC(=C(c2ccc(N(C)C)cc2)c2ccc(N(C)C)cc2)C=C1	0.21µM*	-24	x	0.21µM*	x	x
CCOc1ccc(N(CC(=O)Nc2cccnc2)S(C)(=O)=O)cc1	0%	6	-1	1%	12	x
COC(=O)CC1C(=O)NCCN1C(=S)NC(=O)c1sc2ccccc2c1Cl (stereo not drawn)	7%	-3	15	-7%	12	1%
COc1ccccc1NC(=O)Cn1c(=O)n(-c2cccc(C(C)=O)c2)c(=O)c2c3c(sc21)CN(C(C)=O)CC3	3%	-15	x	3%	x	0%
CC(=O)N1CCN(S(=O)(=O)c2cccc(C(=O)N3CCN(S(=O)(=O)c4c(C)c(C)cc(C)c4C)CC3)c2)CC1	21µM*	-3	-15	u	25	-1%
C=CCOC(=O)C(C#N)c1nc2ccccc2nc1N1CCN(Cc2ccc3c(c2)OCO3)CC1 (stereo not drawn)	u	-10	-52*	u	-7	-9%
CN1CCN(C(=O)c2ccc3c(c2)N(Cc2ccc(C(F)(F)F)cc2)C(=O)c2ccccc2S3)CC1	21µM*	10	x	u	x	-4%
Cc1ccc[n+](CC(=O)Nc2ccc([N+](=O)[O-])cc2)c1	21µM*	-3	-80*	10µM*	0	-2%
CCOC(=O)N1CCN(S(=O)(=O)N2CCCC(C(=O)NCCc3ccc(OC)c(OC)c3)C2)CC1 (stereo not drawn)	13%	-3	-2	-4%	2	-2%
CC(=O)C1=C(O)C(=O)N(c2cc(C(C)(C)C)on2)C1c1ccc(Br)cc1 (stereo not drawn)	u	-20	36	u	-23	-13%

Assay outcomes deposited in PubChem BioAssay by National Center for Advancing Translational Sciences (NCATS).
